Rab9 promoter act = activates the Rab9 promoter; Potency, µM (top dose mostly 9.22 µM), for inactives: at the top dose activation, negative = inhibition, hits mostly activators; actives 2.8% (n = 320,000); Huh7 Rab9 promoter-luciferase reporter, luminescence, 24 h; AID 485297; also: % of control where 0% means no effect; nearly all actives have a fitted effect of over 60% in size
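Huh7 reporter line, Rab9 promoter upstream of luciferase. Compound exposure 24 h at 37 °C in reduced-serum medium with 10% FBS. Read-out: luminescence.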
SMN2 splice up = enhancers of SMN2 splice variant expression; Potency, µM (doses to about 46.1 µM), for the others: at the top dose activity change, positive = activation, most hits filed as activators; HEK293 SMN2-luciferase splicing reporter, luminescence, 30-36 h; actives 2.8% (n = 210,000); AID 1458; also: % of control where 0% means no effect; nearly all actives have a fitted effect of over 55% in size
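HEK293 cells carry an SMN2 […]–luciferase reporter in which exon 7 inclusion puts luciferase in frame. Cells were plated 10-12 h before compound addition, then incubated 30-36 h at 37C. ONE-Glo luminescence was read; sodium butyrate at 4.5 mM final served as control.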
ELG1 genotoxic = induces genotoxicity in HEK293T cells with luciferase-tagged ELG1; HEK293T ELG1-luciferase reporter, luminescence, 16 h; Potency, µM (titrated, usually from 46 µM), without a hit: at the top dose activity change, positive = activation, most hits filed as activators; actives 1.3% (n = 330,000); AID 504466; also: % of control where 0% means no effect; nearly all actives have a fitted effect of over 60% in size
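Genotoxic stress is detected as increased luminescence from luciferase-tagged ELG1 in HEK293T cells, measured with ONE-Glo after a 16 hr treatment at 37 °C.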
NPC1 prom act = activators of NPC1 promoter. Huh7 NPC1 promoter luciferase reporter, 24 h. Potency, µM (top dose mostly 9.22 µM), for inactives: at the top dose activation, hits mostly activators. actives 2.4% (n = 320,000). AID 485313; also: % of control where 0% means no effect; nearly all actives have a fitted effect of over 60% in size
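Luminescence from an NPC1 promoter-driven luciferase reporter in stably transfected Huh7 cells was measured after 24 h compound treatment at 37 °C, followed by 10 min ambient incubation with luciferase detection reagent.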
Luc counter = Kinase-Glo luciferase inhibition (counter-screen); actives 0.28% (n = 200,000); Potency, µM (titrated, usually from 38.3 µM), for the others: at the top dose activity change, negative = inhibition, actives largely listed as inhibitors; Q27757; Kinase-Glo luciferase, ATP luminescence, 8 min; also: % is scaled to controls: 0 for no effect and ±100 for the full control effect; nearly all actives have a fitted effect of over 60% in size
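Compounds were added to a substrate mix at pH 7.2 (50 mM imidazole, 10 uM ATP, within the enzyme's linear range), followed by Kinase-Glo detection reagent; luminescence was measured after 8 minutes at ambient temperature.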
FLuc modulator = firefly luciferase modulation, counter-screen for miR-21 project; P08659; purified FLuc, Km substrates, luminescence inhibition; Potency, µM (top dose mostly 57.5 µM), inactives show at the top dose activity change, negative = inhibition, usual class: inhibitors; actives 6.9% (n = 360,000);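 also: plate controls were vehicle for no effect and reference inhibitor for full effect; nearly all actives have a fitted effect of over 55% in size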
Target sequence (P08659 whole entry, looked up): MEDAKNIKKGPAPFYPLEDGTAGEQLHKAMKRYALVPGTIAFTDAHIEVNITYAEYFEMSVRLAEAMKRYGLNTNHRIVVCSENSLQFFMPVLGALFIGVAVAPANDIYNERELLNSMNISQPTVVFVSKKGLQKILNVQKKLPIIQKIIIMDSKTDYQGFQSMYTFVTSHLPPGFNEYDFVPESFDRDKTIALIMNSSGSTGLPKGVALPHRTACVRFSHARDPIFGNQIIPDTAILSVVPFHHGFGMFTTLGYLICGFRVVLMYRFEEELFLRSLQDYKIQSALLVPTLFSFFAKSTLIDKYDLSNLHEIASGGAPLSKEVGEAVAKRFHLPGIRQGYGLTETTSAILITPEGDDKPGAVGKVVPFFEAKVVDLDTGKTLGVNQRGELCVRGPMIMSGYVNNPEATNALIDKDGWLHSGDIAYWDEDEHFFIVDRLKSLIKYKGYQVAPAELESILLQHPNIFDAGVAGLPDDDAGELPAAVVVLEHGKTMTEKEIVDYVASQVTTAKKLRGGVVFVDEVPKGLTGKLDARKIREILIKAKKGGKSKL
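Purified P. pyralis luciferase, 10 nM final, with Km-level 10 uM D-luciferin and 10 uM ATP in 50 mM Tris acetate pH 7.5, 10 mM Mg acetate, 0.01% Tween-20, 0.05% BSA; 6-point qHTS titration about 60 µM downward; luminescence read.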
An asterisk follows results filed as active; ? = inconclusive; . = not tested or not shown; [ ] = remark or other dose. Shown are actives, neighbours in structure and some others; about 7.5% of the full set was active somewhere. Calls follow the shape of the dose curve; as a rule, active = well fitted curve in the direction sought with a large enough effect; inconclusive = small, poorly fitted or top-dose-only effect, or another doubt; inactive = no such curve, though single readings can be large; an effect the other way counts as inactive or inconclusive. Potency is read from the fitted curve at half-maximal effect.

SMILES	Rab9 promoter act	SMN2 splice up	ELG1 genotoxic	NPC1 prom act	Luc counter	FLuc modulator
Cc1ccc(C2=N/C(=C/N3CCOCC3)C(=O)O2)cc1	3.55µM*	11.2µM*	16.4µM*	?	-3.6%	12µM*
Brc1cc2c(cc1/C=N/Nc1nc3ccccc3s1)OCO2	?	?	18.4µM*	?	-5.4%	-19.1%
Cc1ccc(S(=O)(=O)Nc2ccccc2C(=O)N2CCCCC2C)c(C)c1NS(C)(=O)=O (stereo not given)	-8.2%	.	-1.4%	-1.1%	.	0.4%
Cc1ccc(-c2ccc(C(=O)O)[nH]2)cc1	-0.1%	-6.9%	14.6%	-0.2%	-1.3%	19µM*
NC(=O)COC(=O)c1cc(=O)[nH]c2ccccc12	0.2%	.	-0.5%	-2.6%	.	0.7%
N=c1oc2cc(O)ccc2cc1C(=O)Nc1ccccn1	2.3%	-6.5%	4.4%	0.6%	-3.1%	?
CN1CCCN(S(=O)(=O)c2cccc(C(F)(F)F)c2)c2nc3ccccc3nc21	-8.8%	.	-8.5%	0.2%	.	.
Cc1cc(C(F)F)n2nc(C(=O)Nc3sc4c(c3C(N)=O)CCC4)nc2n1	-1.9%	-8.1%	1.3%	2.4%	0.1%	12µM*
COc1ccccc1-c1nc2cc(NC(=O)c3ccccc3Cl)ccc2o1	.	10.6%	.	.	.	5.36µM*
CC(=O)Oc1oc(-c2ccccc2)nc1C=Nc1ccc(N(C)C)cc1	-0.1%	.	-6.1%	0.0%	.	2.2%
Cc1cccc(N2CCN(C(=O)c3cnn(-c4ccccc4)c3C3CCN(C(=O)OC(C)(C)C)CC3)CC2)c1C	.	.	.	.	.	0.5%
CC(C)C(=O)Nc1ccc(Sc2ccc(F)cc2)cc1	-0.6%	-8.0%	-0.3%	-3.4%	-0.6%	1.2%
CCOC(=O)C1(CCc2ccccc2)CCN(C(=O)c2cnc(C)cn2)CC1	10.6%	.	8.8%	1.0%	-0.1%	?
O=C(Nc1cc(Cl)ccc1N1CCOCC1)c1ccco1	-0.4%	.	0.6%	-1.7%	.	1.6%
O=C(COc1ccc(CO)cc1Cl)Nc1ccc(F)cc1	1.12µM*	-8.3%	0.366µM*	2µM*	-20.3%	0.849µM*
C=CCn1c(-c2ccc(OC)cc2)nc2ccccc21	29.7%	?	-0.2%	16.4%	-24.3%	13.5µM*
Cc1nc(NS(=O)(=O)c2ccccc2)sc1C(=O)N/N=C/c1ccccc1	2.5%	.	2.6%	1.1%	.	9.53µM*
COc1ccccc1OCCCn1c(=O)oc2ccccc21	0.9%	16.0%	8.1%	4.3%	2.6%	?
COc1cc(/C=C2\SC(=S)N(NS(=O)(=O)c3ccccc3)C2=O)ccc1O	-1.8%	.	1.4%	-4.8%	.	?
CN(Cc1ccccc1)C(=O)C1CCN(S(=O)(=O)Cc2ccccc2)CC1	.	.	.	.	.	-5.5%
N/C(COc1cc(Cl)cc(Cl)c1)=N\O	1.4%	.	-0.6%	-5.7%	.	-1.9%
CC1CCCC(C)N1c1ccc(S(=O)(=O)N2CCOCC2)cc1Cl (stereo not given)	0.4%	.	-4.4%	1.8%	.	-1.6%
COc1ccc(CNC(=O)CSc2nnc3c(n2)[nH]c2ccc(OC)cc23)cc1	5.6%	.	-1.1%	-0.5%	.	3.3%
COc1ccc(O)c(C(=O)CC(=O)c2ccc(F)cc2)c1	0.708µM*	2.24µM*	?	0.562µM*	-1.9%	12µM*
CCc1ccc(NC(=O)c2cc(C(C)C)on2)cc1	0.631µM*	1.41µM*	?	0.891µM*	-16.6%	1.9µM*
COc1cc(CNC(=O)c2ccc3c(c2)c(C)c(C)n3Cc2cccc(C)c2)cc(OC)c1OC	.	.	.	.	.	-9.6%
CC12CN(NC(=O)c3ccccc3F)C3(C#N)CC1CCC23C (stereo not given)	-9.1%	4.0%	0.9%	-6.8%	-0.5%	1.5%
CCOC(=O)c1ccc(NC(=O)c2ccc(NC(=O)c3ccccc3)cc2)cc1	-4.2%	?	?	-3.9%	-2.1%	-1.4%
Fc1ccc2nc3[nH]c4ccccc4c3nc2c1	3.16µM*	15.8µM*	?	3.16µM*	-8.3%	1.9µM*
